# ELG1 genotoxic: qHTS screen for small molecules that induce genotoxicity in human embryonic kidney (HEK293T) cells expressing luciferase-tagged ELG1 | Potency, µM (series often up to 46 µM), for the others: at the highest dose activity change, positive = activation, hits mostly activators | AID 504466, 2011 | HEK293T ELG1-luciferase reporter, luminescence, 16 h | 1.3% of 330,000 active; also: % of control where 0% means no effect; nearly all actives have a fitted effect of over 60% in size
#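 After overnight (16 hr) compound treatment at 37 °C, ELG1-luciferase HEK293T cells were lysed with ONE-Glo; luminescence quantified 30 min later at room temperature.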
# Rab9 promoter act: qHTS Assay for Rab9 Promoter Activators. Huh7 Rab9 promoter-luciferase reporter, luminescence, 24 h. Potency, µM (highest dose often 9.22 µM), without a hit: top-dose activation, negative = inhibition, actives largely listed as activators. 2.8% of 320,000 active; also: % of control where 0% means no effect; nearly all actives have a fitted effect of over 60% in size
#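 Rab9 promoter-driven luciferase in stably transfected Huh7 cells; 1500 cells/well rested 2 h, exposed to compound in DMSO for 24 h at 37 °C, 5% CO2. Luminescence read 10 min after adding luciferase reagent at ambient temperature.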
# Luc counter: Counterscreen for Luciferase (Kinase-Glo TM) Inhibition; Luciferin 4-monooxygenase (Photuris pensylvanica), Q27757; Kinase-Glo luciferase, ATP luminescence, 8 min; Potency, µM (doses to about 38.3 µM), without a hit: top-dose activity change, negative = inhibition, hits mostly inhibitors; 0.28% of 200,000 active; also: % is scaled to controls: 0 for no effect and ±100 for the full control effect; nearly all actives have a fitted effect of over 60% in size
#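 Recombinant Kinase-Glo luciferase, 10 uM ATP (linear range), luciferin; imidazole pH 7.2 / KCl / MgCl2 / Tween / BSA buffer; 8 min RT; luminescence.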
# FLuc modulator: qHTS profiling assay for firefly luciferase inhibitor/activator using purifed enzyme and Km concentrations of substrates (counterscreen for miR-21 project). Luciferin 4-monooxygenase (Photinus pyralis), P08659. purified FLuc, Km substrates, luminescence inhibition. Potency, µM (highest dose often 57.5 µM), for inactives: at the top dose activity change, negative = inhibition, usual class: inhibitors. 6.9% of 360,000 active;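 also: plate controls were vehicle for no effect and reference inhibitor for full effect; nearly all actives have a fitted effect of over 55% in size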
# Target sequence (P08659 whole entry, looked up): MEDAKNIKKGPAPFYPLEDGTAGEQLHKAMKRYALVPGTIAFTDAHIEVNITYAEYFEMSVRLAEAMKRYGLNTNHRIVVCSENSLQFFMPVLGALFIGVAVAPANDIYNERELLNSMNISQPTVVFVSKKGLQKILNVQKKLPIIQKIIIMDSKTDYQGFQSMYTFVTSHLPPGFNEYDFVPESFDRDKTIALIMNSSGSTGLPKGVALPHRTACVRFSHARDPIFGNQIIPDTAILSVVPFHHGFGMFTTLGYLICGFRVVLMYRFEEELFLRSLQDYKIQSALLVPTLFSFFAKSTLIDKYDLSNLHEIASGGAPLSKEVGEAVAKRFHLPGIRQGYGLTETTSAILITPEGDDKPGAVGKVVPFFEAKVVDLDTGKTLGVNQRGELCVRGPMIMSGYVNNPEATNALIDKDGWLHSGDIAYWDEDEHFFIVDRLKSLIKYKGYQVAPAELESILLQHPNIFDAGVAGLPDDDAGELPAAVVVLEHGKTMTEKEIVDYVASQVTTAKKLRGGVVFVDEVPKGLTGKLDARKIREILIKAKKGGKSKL
#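 Biochemical qHTS of compounds, final roughly 60 µM downward over six points, against 10 nM purified firefly luciferase using Km concentrations of substrates (10 uM D-luciferin, 10 uM ATP) in Tris acetate pH 7.5 buffer; luminescence output.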
# NPC1 promoter act: qHTS Assay for NPC1 Promoter Activators; 2.4% of 320,000 active; Potency, µM (series often up to 9.22 µM), for inactives: top-dose activation, most hits filed as activators; Huh7 NPC1 promoter luciferase reporter, 24 h; also: % of control where 0% means no effect; nearly all actives have a fitted effect of over 60% in size
#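 Cells: Huh7 expressing luciferase under the NPC1 promoter, 1500/well. Seeded 2 h, compound added, incubated 24 h at 37 °C. Luciferase reagent, 10 min ambient, then luminescence.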
# SMN2 splice enh: qHTS Assay for Enhancers of SMN2 Splice Variant Expression; HEK293 SMN2-luciferase splicing reporter, luminescence, 30-36 h; Potency, µM (top dose mostly 46.1 µM), inactives show at the highest dose activity change, positive = activation, most hits filed as activators; 2.8% of 210,000 active; also: % of control where 0% means no effect; nearly all actives have a fitted effect of over 55% in size
#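 HEK293 cells carry an SMN2 […]–luciferase reporter in which exon 7 inclusion puts luciferase in frame. Cells were plated 10-12 h before compound addition, then incubated 30-36 h at 37C. ONE-Glo luminescence was read; sodium butyrate at 4.5 mM final served as control.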
# An asterisk follows results filed as active; ? = inconclusive; . = no result shown; [ ] = another dose, or the depositor's remark. A selection: hits, their analogues and other compounds. The true share with any hit is near 7.3%. Calls follow the shape of the dose curve; as a rule, active = well fitted curve in the direction sought with a large enough effect; inconclusive = small, poorly fitted or top-dose-only effect, or another doubt; inactive = no such curve, though single readings can be large; an effect the other way counts as inactive or inconclusive. Potency is read from the fitted curve at half-maximal effect.
SMILES,ELG1 genotoxic,Rab9 promoter act,Luc counter,FLuc modulator,NPC1 promoter act,SMN2 splice enh
COCCn1c(=O)[nH]c(=O)c2c1nc(-c1ccc(-c3ccc(Cl)cc3[N+](=O)[O-])o1)n2Cc1ccccc1,-13%,-2%,-1%,-1%,-3%,?
CSc1ccccc1C(=O)Nc1ccc(C)c(C)c1,?,?,-7%,15µM*,?,?
C[C@@H]1OC(Nc2ccc(N=Nc3ccccc3)cc2)[C@H](O)[C@H](O)[C@H]1O (stereo partly specified),11%,?,.,24µM*,?,.
COc1ccc(N(CC(=O)NCCc2ccc(C)cc2)S(=O)(=O)c2c(C)nn(C)c2C)cc1,.,.,.,-8%,.,2%
Nc1ncccc1OCc1ccc(Br)cc1,14%,2.2µM*,0%,17µM*,?,?
CCCCCCCOc1ccc(-c2ccc(C#N)cn2)cc1,-2%,-4%,-3%,3%,-4%,-16%
Cc1cccc(C(=O)n2c(=S)nc3ccccn32)c1,?,0.45µM*,14µM*,0.48µM*,0.56µM*,4.5µM*
Cc1nc(N)sc1C(=O)N/N=C/c1ccc([N+](=O)[O-])cc1,12%,0%,.,-1%,?,.
COc1ccc(/C=C/C(=O)c2ccoc2)cc1,6%,23%,-7%,4.3µM*,20%,-15%
COc1ccc(/C=C2\N=C3CCCCCN3C2=O)cc1,?,-2%,-1%,15µM*,-1%,?
Cc1nc2ccc(NC(=O)c3ccccc3)cc2s1,?,2.8µM*,-2%,19µM*,2.8µM*,22µM*
O=[N+]([O-])c1cc(/C=N/Nc2nc3ccccc3[nH]2)c(O)cc1O,?,-28%,-7%,24µM*,-31%,-65%
O=C(/C=C/c1ccc(-c2ccccc2[N+](=O)[O-])o1)c1ccccc1,13%,3%,1%,24µM*,16%,-20%
Cc1ccc(NC(=O)c2oc3ccccc3c2NC(=O)C23CC4CC(CC(C4)C2)C3)cc1,.,.,.,0%,.,-7%
O=C(Nc1ccccc1)c1ccc(-c2ccccc2C(F)(F)F)o1,16%,19%,-1%,17µM*,21%,16%
CCOC(=O)N1CCc2c(sc3c2c(=O)n(Cc2ccccc2)c(=O)n3CC(=O)Nc2ccc(C)c(C)c2)C1,.,.,.,1%,.,-7%
NC(=O)c1cc(S(=O)(=O)NCC2CCC(C(=O)Nc3ccc(Cl)cc3)CC2)cs1 (stereo unspecified),.,.,.,1%,.,.
CCOc1ccc(OCC)c(Nc2cc(C)nc3nc(C)nn23)c1,1%,-23%,11%,7%,-19%,4%
CC(=O)c1ccc(NC(=O)c2cccc(NC(=O)c3ccccc3)c2)cc1,10%,29%,.,?,16%,.
CCOC(=O)N1CCC(NC(=O)c2ccc3c(c2)N(Cc2ccc(F)cc2)C(=O)c2ccccc2S3=O)CC1 (stereo unspecified),.,.,.,-6%,.,-11%
COc1cc2ccccc2cc1C(=O)Nc1ccc(Cl)cn1,?,1.4µM*,.,?,2µM*,.
COc1ccc(-c2noc(CCC(=O)Nc3cc(Cl)c(OC)cc3OC)n2)cc1,?,-1%,3%,8.5µM*,0%,2%
O=C(NC1=NCCS1)c1ccc(OCC2CCCO2)cc1 (stereo unspecified),?,0.35µM*,-6%,?,0.4µM*,10µM*
Cc1cc(=O)n2[nH]c(NC(=O)c3cccc(Cl)c3)nc2n1,.,.,.,-17%,.,-9%
Cc1ccnc(NC(=O)c2cc3ccccc3o2)c1,?,?,.,0.27µM*,1.3µM*,.
SMILES,ELG1 genotoxic,Rab9 promoter act,Luc counter,FLuc modulator,NPC1 promoter act,SMN2 splice enh
COc1ccc2nc(SCC(=O)N3CCCCC3)c(C#N)cc2c1,1%,-3%,-1%,-2%,-2%,.
Cc1cccc(N2CCN(CCCNc3ncnc4onc(-c5ccc(Cl)cc5)c34)CC2C)c1 (stereo unspecified),.,.,.,3%,.,.
O=C(CCSc1nc2ccccc2o1)Nc1ccccc1,-1%,0%,.,-4%,1%,.
COc1ccc2c(c1)O[C@@H](c1cccc(C(F)(F)F)c1)[C@H](OC(=O)NCCOc1ccccc1)C2=O,.,.,2%,.,.,-1%
Cc1ccc(-n2nc3ccc(NC(=O)c4ccc5c(c4)OCO5)cc3n2)cc1,1%,7%,-1%,-1%,0%,-13%
Cc1nc(-n2nc(C)c(CCC(C)C)c2C)sc1C(=O)Nc1ccc(Cl)cc1,.,.,.,-2%,.,.
COCCNc1oc(-c2ccc(Cl)cc2)nc1C#N,?,?,-1%,11µM*,?,?
CC(Oc1ccc(F)cc1)C(=O)Nc1cc(-c2ccc(F)c(F)c2)no1 (stereo unspecified),.,.,.,1%,.,.
CN=c1scc(-c2cccs2)n1/N=C/c1ccc(O)c(O)c1O,?,0.79µM*,-26%,1.7µM*,?,13µM*
c1ccc2c(c1)CCN(c1nc3cc4c(cc3s1)OCCO4)C2,?,?,.,0.11µM*,?,.
CC(=O)Nc1ccc(N/C=C/C(=O)c2ccc(Cl)cc2)cc1,8%,?,.,-13%,?,.
Cc1ccc(S(=O)(=O)N2CCC(C(=O)N3CCC3)CC2)cc1,18%,3.2µM*,.,9.5µM*,2.2µM*,.
O=C(O)c1ccc(COc2ccc(CO)cc2Cl)cc1,9.2µM*,4.5µM*,2%,5.4µM*,?,?
Cc1ccc(Cn2cc(/C=C(/C#N)C(=O)Nc3cccc(Cl)c3)c3ccccc32)cc1,.,.,.,-6%,.,-4%
CC(=O)OCCC(C)CCC=C(C)C (stereo unspecified),.,.,-3%,.,.,-3%
Cc1cccc(C(=O)Nc2sc(-c3ccccc3)cc2C(=O)O)c1,?,?,.,11µM*,2.5µM*,.
CCCc1cc(-c2n[nH]c(C)c2-c2ccc(C(=O)OCC)o2)c(O)cc1O,-12%,1%,-3%,-2%,-4%,-17%
CCn1nc(NS(=O)(=O)c2ccc(NC(C)=O)cc2)c2cc3cc(C)ccc3nc21,12%,5%,.,11µM*,9%,.
CCOC(=O)c1ccccc1N/C=C/C(=O)c1cccs1,2%,?,.,?,11%,.
NC(=O)c1ccccc1NC(=O)/C=C/c1cccc(Cl)c1,7%,2.2µM*,-5%,6.7µM*,3.2µM*,11µM*
CC(C)(C)c1ccc(C(=O)NC(=S)N2CCCC2)cc1,1%,-7%[1.84 µM],.,9.5µM*,4%,.
O=C(CSc1ccccc1)Nc1ccc(N2CCOCC2)c(F)c1,?,3.2µM*,.,?,3.5µM*,.
O=C(Nc1cc(C(F)(F)F)ccc1N1CCOCC1)c1ccccc1F,4%,-6%,-7%,3%,-1%,9%
Cc1nc(-c2ccc(NC(=O)C3CC3)cc2)cs1,21µM*,2.8µM*,.,11µM*,2.5µM*,.
COc1ccc(C=Nc2cccnc2N)cc1,8%,12%,.,11µM*,8%,.
COc1ccc2nc(NC(=O)CSc3nc4cccnc4n3C)sc2c1,-4%,-1%,2%,-3%,-4%,-43%
Cn1c(=O)c(/C=C/c2ccc(F)cc2)nc2ccccc21,8%,-30%,-4%,6.7µM*,-30%,.
